SMILES strings stand for the structures. Values joined by “and” are separate entries in the source; they are usually repeats but may differ in a detail not shown here. Equal values may be shown once. Records with an inconclusive call do not appear. Active and inactive are the calls of the source. Unless noted, calls come from the whole dose curve; as a rule, active = well fitted curve in the direction sought with a large enough effect; inconclusive = small, poorly fitted or top-dose-only effect, or another doubt; inactive = no such curve, though single readings can be large; an effect the other way counts as inactive or inconclusive.

Assay [1] concerns the target Cytochrome P450 3A4 (Homo sapiens) (UniProt P08684). Briefly: qHTS Assay for Inhibitors and Substrates of Cytochrome P450 3A4 (AID 884). Note: nearly all actives have a fitted effect of over 50% in size. Note: potency is the fitted concentration of half-maximal effect. Summed up:
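20 nM human CYP3A4 with 25 uM Luciferin-PPXE (at KM) in 200 mM KPO4, preincubated 10 min with compound; NADPH regeneration started a 60 min RT reaction. Luciferin detected by luminescence, normalized to 57 uM ketoconazole as full inhibition.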
(In general: Quantitative high-throughput screening tests each substance at several concentrations.)

Assay [2] has the same target. Briefly: qHTS Assay for Activators of Cytochrome P450 3A4 (AID 885). Note: nearly all actives have a fitted effect of over 65% in size. In a few lines:
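Signal was normalized against complete inhibition by 57 uM ketoconazole. The reaction used 20nM CYP3A4 with 25uM Luciferin-PPXE, 10-min compound preincubation and a 60-min NADPH-supported step at RT.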

Assay [3] is described as follows: Confirmation and Secondary Assay for Modulators of Hemoglobin Beta Chain Splicing at IVS2 705 locus (AID 930).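 Note: HeLa cells stably expressing the EGFP-705 splicing reporter; GFP fluorescence per well restored by corrected splicing of the IVS2-705 intron in EGFP; % of control where 0% means no effect.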 In a few lines: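 Stable HeLa line with EGFP disrupted by mutant beta-globin intron 2 (705). Overnight attachment, then 2 days of compound at 37C, 5% CO2. Signal: peak GFP intensity summed over objects 5-250 µm.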
The nature of assay [4]: qHTS Assay for Lipid Storage Modulators (AID 1519; calls by dose curve; for activity change, negative = inhibition: % is set by controls: 0 for no effect and ±100 for the full control effect). The conditions noted are these: Drosophila S3 cells, BODIPY lipid droplet/cell ratio, laser cytometry, cells loaded with oleic acid; for activity change, negative = inhibition: at 57.5 µM (top of the series). In a few lines: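 Cells seeded at 5,000 per well were treated with compounds over a concentration series and loaded with oleic acid (400 uM, as added). Lipid droplet fluorescence (488 nm excitation, 500-530 nm channel) was read by laser-scanning cytometry and normalized to 20 uM Triacsin C.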

Assay [5] is described as follows: Confirmation and Secondary Assay for Modulators of Hemoglobin Beta Chain Splicing at IVS2 654 locus (AID 910).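 Note: HeLa cells stably carrying EGFP split by mutant beta-globin IVS2-654 intron; % of control where 0% means no effect.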 In a few lines: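 HeLa cells stably expressing EGFP interrupted by β-globin IVS2-654 intron, seeded overnight in Opti-MEM/2% FCS, then treated 2 days at 37 °C. Restored splicing read as total peak GFP intensity per well by laser scanning cytometry (488 nm excitation, 500–520 nm emission); 500 nM antisense PNA as control.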

Assay [6] deals with Cytochrome P450 1A2 (Homo sapiens) (UniProt P05177). Briefly: p450-cyp1a2 (AID 410; calls by dose curve; note: potency is the fitted concentration of half-maximal effect). Summed up:
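Luminescent readout of luciferin formed from Luciferin-ME by human CYP1A2; data normalized against complete inhibition by 57 uM furafylline. Enzyme 20nM, substrate 100uM at Km, 100mM KPO4 buffer, 60 min reaction at room temperature.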

Assay [7] can be described thus: NFAT Signaling Pathway (AID 444; active = well fitted curve in either direction with a large enough effect, not every such curve was filed as active;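 note: carbachol stimulus at about its EC50 of 1 µM final; % is set by controls: 0 for no effect and ±100 for the full control effect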). The conditions noted are these: Jurkat NFAT-bla M1, carbachol, beta-lactamase ratio, 5 h; at 17.2 µM (top of the series). Summed up:
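Jurkat cells with NFAT-driven β-lactamase reporter and co-expressed M1 receptor, stimulated with carbachol (final 1 uM, ~EC50), compound titration, 5 h at 37 °C. CCF4 loaded 1 h at RT; 460/530 nm ratio gave %activity and AC50.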

Assay [8] in a line: Stat Signaling Pathway (AID 446; active = well fitted curve in either direction with a large enough effect, not every such curve was filed as active;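 note: ME-180 cervical cancer cells given 40 pM IL-6 alongside compound; SIE-controlled beta-lactamase reporter measured as 460/530 nm FRET emission ratio; % is set by controls: 0 for no effect and ±100 for the full control effect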). Summed up:
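Reporter line: ME-180 cervical carcinoma, SIE-beta-lactamase. Treatment: compound with 40 pM IL-6, 5 hrs, 37 C, in low-serum OPTI-MEM with 10 mM HEPES pH 7.3. Detection: 460/530 nm fluorescence.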

For assay [9], the target named is Glucocorticoid receptor (Homo sapiens) (UniProt P04150). Put plainly: GR-GFP Redistribution (AID 450;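 active = compounds whose dose series gives a full or clear partial fitted curve of increased nuclear translocation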; note: potency is the fitted concentration of half-maximal effect). The conditions noted are these: U2OS GR-GFP nuclear translocation, laser cytometry, 2 h.
Assay [10] shares this target. Put plainly: GR-EFC Redistribution (AID 451; calls by dose curve; note: potency is the fitted concentration of half-maximal effect). To be noted: CHO-K1 GR-EFC translocation, beta-gal luminescence, 2 h. In a few lines: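 CHO-K1 cells expressing nuclear EA and GR-ED fragments of b-gal; compounds titrated up to 46 uM final, 2 h at 37 C. GR nuclear translocation read as complemented b-gal luminescence after 1 h RT detection.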
Assay [11] deals with Mitogen-activated protein kinase 10 (Mus musculus) (UniProt Q61831). Briefly: JNK3 AlphaScreen Assay (AID 530; active = well fitted curve in either direction with a large enough effect, not every such curve was filed as active;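 note: kinase came from lysate of stimulated human HepG2 cells; signal reports phosphorylation of biotinylated GST-cJun 1-79 at Ser73 with 10 µM ATP; % is set by controls: 0 for no effect and ±100 for the full control effect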). Summed up: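 Pre-activated (IL-1β/TNFα) JNK3 in HepG2 lysates phosphorylates biotin-GST-cJun(1-79), 10 uM ATP; anti-phospho-cJun(Ser73) AlphaScreen read at room temperature, pH 7.6 Tris buffer. Compounds pre-incubated 15 min as titrations.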
(In general: Alpha assays give light when donor and acceptor beads are brought close together.)

Assay [12] deals with 3',5'-cyclic-AMP phosphodiesterase 4B (Homo sapiens) (UniProt Q07343). Put plainly: qHTS Assay for Inhibitors of PDE-IV (AID 607; active = well fitted activation curve with a large enough effect in the main read-out, with a control signal flat, not every such curve was filed as active; note: % of control where 0% means no effect). In a few lines: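 Cell-based read-out of cAMP via a modified cyclic nucleotide-gated channel and membrane potential dye (535/590 nm) in HEK293 cells expressing PDE4 endogenously. Compounds tested up to 22.9 uM final; 100 uM RO 20-1724 reference.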

The target in assay [13] is Cytochrome P450 2C9 (Homo sapiens) (UniProt P11712). Briefly: qHTS Assay for Inhibitors and Substrates of Cytochrome P450 2C9 (AID 883). Note: % is set by controls: 0 for no effect and ±100 for the full control effect; nearly all actives have a fitted effect of over 60% in size. In a few lines:
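Human CYP2C9 (10nM) with Luciferin-H at 100uM (its KM) in 25mM KPO4; compound preincubated 10 min at 37C, then NADPH regeneration for 60 min at 37C. Luciferin read by luminescence after detection reagent; normalized to 57uM sulphaphenazole as full inhibition.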

Assay [14] has as its target Cytochrome P450 2C19 (Homo sapiens) (UniProt P33261). Briefly: qHTS Assay for Inhibitors and Substrates of Cytochrome P450 2C19 (AID 899). Note: % is set by controls: 0 for no effect and ±100 for the full control effect; nearly all actives have a fitted effect of over 60% in size. In a few lines: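 5 nM human CYP2C19 with 10uM Luciferin-H EGE (at KM) in 50mM KPO4, compound preincubated 10 min at 37C, then NADPH regeneration for 60 min at 37C. Luciferin read by luminescence after detection reagent; normalized to 57uM ketoconazole as full inhibition.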

Assay [15] concerns the target Ubiquitin carboxyl-terminal hydrolase 1 (Homo sapiens) (UniProt O94782). Briefly: Inhibitors of USP1/UAF1: Pilot qHTS (AID 504865).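 Note: rhodamine fluorescence freed from ubiquitin-rhodamine substrate followed over time; top concentration of the series differs between compounds; % is set by controls: 0 for no effect and ±100 for the full control effect; nearly all actives have a fitted effect of over 35% in size.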 In a few lines: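 Deubiquitinase activity followed as kinetic rhodamine fluorescence release from 150 nM Ub-Rho. 1 nM USP1/UAF1 with compound, after 15 min room-temperature preincubation, in HEPES pH 7.8 buffer containing TCEP, EDTA, BSA and Tween-20.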

Assay [16] concerns the target Tumor susceptibility gene 101 protein (Homo sapiens) (UniProt Q99816). Put plainly: qHTS Assay for Iinhibitors of HIV-1 Budding by Blocking the Interaction of PTAP/TSG101: Hit Validation (AID 651600). Note: potency is the fitted concentration of half-maximal effect; nearly all actives have a fitted effect of over 70% in size. In a few lines: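 FITC-PTAP peptide (50 nM final) binding to Tsg101 binding domain (10 uM final) was measured by polarization after 20 min at r.t. with compounds, in 10 mM HEPES pH 7.5 buffer with 0.15 M NaCl and 0.01% Tween 20.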

The target in assay [17] is Cytochrome P450 2D6 (Homo sapiens) (UniProt P10635). Put plainly: Cytochrome P450 family 2 subfamily D member 6 (CYP2D6) small molecule antagonists: luciferase biochemical (cell-free) qHTS assay (AID 1645840; active = well fitted curve in the direction sought with a large enough effect in the repeat runs; an effect the other way counts as inactive or inconclusive; note: potency is the fitted concentration of half-maximal effect; nearly all actives have a fitted effect of over 55% in size). Summed up: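 P450-Glo luminescent screen: recombinant CYP2D6 enzyme–proluciferin substrate mix preincubated with compound 10 min at room temperature, then NADPH regeneration added for 1 h at room temperature. Detection reagent added for 20 min; luciferin light read as relative luminescence units.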

For assay [18], the target named is Cytochrome P450 3A4 (Homo sapiens) (UniProt P08684). Put plainly: Cytochrome P450 family 3 subfamily A member 4 (CYP3A4) small molecule antagonists: luciferase qHTS assay (AID 1645841; active = well fitted curve in the direction sought with a large enough effect in the repeat runs; an effect the other way counts as inactive or inconclusive; note: nearly all actives have a fitted effect of over 45% in size). In a few lines:
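P450-Glo CYP3A4 enzyme with proluciferin substrate preincubated 10 min with compound at room temperature, then NADPH regeneration 1 h. Luciferin detection reagent added for 20 min; luminescence recorded. Ketoconazole positive control.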

Assay [19] addresses Cytochrome P450 2C9 (Homo sapiens) (UniProt P11712). Put plainly: Cytochrome P450 family 2 subfamily C member 9 (CYP2C9) small molecule antagonists: luciferase biochemical (cell-free) qHTS assay (AID 1645842; active = well fitted curve in the direction sought with a large enough effect in the repeat runs; an effect the other way counts as inactive or inconclusive; note: % is set by controls: 0 for no effect and ±100 for the full control effect; nearly all actives have a fitted effect of over 55% in size). In a few lines: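 Luminescence, after 20 min with luciferin detection reagent, reflected CYP2C9 turnover during a 1 h NADPH-driven reaction at 37C. Enzyme-substrate mix contained 0.4% bovine serum albumin and was preincubated with compound 10 min at room temperature.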

Assay [20] addresses Rap guanine nucleotide exchange factor 3 (Homo sapiens) (UniProt O95398). Put plainly: Confirmatory qHTS for agonist of cAMP-regulated guanine nucleotide exchange factor 3 (EPAC1) (AID 1645881). Note: potency is the fitted concentration of half-maximal effect; nearly all actives have a fitted effect of over 75% in size.
The target of assay [21] is Rap guanine nucleotide exchange factor 4 (Homo sapiens) (UniProt Q8WZA2). Briefly: Confirmatory qHTS for antagonist of cAMP-regulated guanine nucleotide exchange factor 4 (EPAC2) (AID 1645885). Note: % is set by controls: 0 for no effect and ±100 for the full control effect; nearly all actives have a fitted effect of over 25% in size.
Assay [22] deals with Rap guanine nucleotide exchange factor 3 (Homo sapiens) (UniProt O95398). Put plainly: Counterscreen qHTS for antagonist of cAMP-regulated guanine nucleotide exchange factor 3 (EPAC1) (AID 1645888).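 Note: fluorescence loss as bound BODIPY-GDP is released from Rap1B; % of control where 0% means no effect.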 In a few lines:
(§1)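 Rap1B–BODIPY-GDP (250 nM) with 50 uM GDP; compounds pin-transferred to 9.74 nM–152 uM final (activator) or from 7.32 nM upwards (inhibitor). Fluorescence Ex/Em 480/540 nm read at 5 and 30 min, then after adding cAMP or buffer, at room temperature.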
For orientation: The purpose of a counterscreen is to sort out artefacts and off-target activity.

The target is the same in assay [23]. Briefly: Counterscreen qHTS for agonist of cAMP-regulated guanine nucleotide exchange factor 3 (EPAC1) (AID 1645889). Note: potency is the fitted concentration of half-maximal effect; nearly all actives have a fitted effect of over 40% in size. In a few lines:
as §1

Setting [24] is: measured here: cell count channel max response.
Where [25] appears, read: measured here: lipid channel max response.

Sequence of Glucocorticoid receptor (Homo sapiens) (P04150 whole entry, looked up, the tested form may be a part): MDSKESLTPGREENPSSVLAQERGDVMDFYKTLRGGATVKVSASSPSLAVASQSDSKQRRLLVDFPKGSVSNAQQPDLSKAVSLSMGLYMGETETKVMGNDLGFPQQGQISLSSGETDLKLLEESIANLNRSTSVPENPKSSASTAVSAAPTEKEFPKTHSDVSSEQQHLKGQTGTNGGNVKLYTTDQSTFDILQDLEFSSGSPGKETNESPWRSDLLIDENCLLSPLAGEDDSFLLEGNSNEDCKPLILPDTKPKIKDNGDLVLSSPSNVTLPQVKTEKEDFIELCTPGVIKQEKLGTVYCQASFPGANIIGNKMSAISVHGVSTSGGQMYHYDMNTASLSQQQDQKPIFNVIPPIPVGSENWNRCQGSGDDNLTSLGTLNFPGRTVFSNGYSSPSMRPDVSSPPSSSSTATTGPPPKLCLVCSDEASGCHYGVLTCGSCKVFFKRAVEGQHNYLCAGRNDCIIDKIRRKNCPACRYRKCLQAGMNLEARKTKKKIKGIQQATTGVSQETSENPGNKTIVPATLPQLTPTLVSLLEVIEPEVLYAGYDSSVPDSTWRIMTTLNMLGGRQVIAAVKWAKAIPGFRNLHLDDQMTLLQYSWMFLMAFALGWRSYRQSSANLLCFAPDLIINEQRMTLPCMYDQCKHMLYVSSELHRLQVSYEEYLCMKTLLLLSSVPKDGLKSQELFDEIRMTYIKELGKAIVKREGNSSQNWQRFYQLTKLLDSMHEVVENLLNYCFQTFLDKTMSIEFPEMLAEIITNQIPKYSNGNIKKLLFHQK
Sequence of Cytochrome P450 3A4 (Homo sapiens) (P08684 whole entry, looked up): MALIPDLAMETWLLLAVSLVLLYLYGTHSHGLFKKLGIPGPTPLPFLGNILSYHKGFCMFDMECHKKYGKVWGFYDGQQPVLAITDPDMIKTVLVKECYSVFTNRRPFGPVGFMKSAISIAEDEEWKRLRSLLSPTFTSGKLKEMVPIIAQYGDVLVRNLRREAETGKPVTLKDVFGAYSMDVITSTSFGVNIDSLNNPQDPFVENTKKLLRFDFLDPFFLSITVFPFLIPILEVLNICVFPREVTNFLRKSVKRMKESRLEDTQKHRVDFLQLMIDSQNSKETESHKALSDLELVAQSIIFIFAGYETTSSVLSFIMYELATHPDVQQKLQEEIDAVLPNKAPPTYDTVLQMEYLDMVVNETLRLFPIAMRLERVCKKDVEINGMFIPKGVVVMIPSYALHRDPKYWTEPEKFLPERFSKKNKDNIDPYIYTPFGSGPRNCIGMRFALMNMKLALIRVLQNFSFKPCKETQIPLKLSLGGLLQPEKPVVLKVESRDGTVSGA
Sequence of Rap guanine nucleotide exchange factor 3 (Homo sapiens) (O95398 whole entry, looked up): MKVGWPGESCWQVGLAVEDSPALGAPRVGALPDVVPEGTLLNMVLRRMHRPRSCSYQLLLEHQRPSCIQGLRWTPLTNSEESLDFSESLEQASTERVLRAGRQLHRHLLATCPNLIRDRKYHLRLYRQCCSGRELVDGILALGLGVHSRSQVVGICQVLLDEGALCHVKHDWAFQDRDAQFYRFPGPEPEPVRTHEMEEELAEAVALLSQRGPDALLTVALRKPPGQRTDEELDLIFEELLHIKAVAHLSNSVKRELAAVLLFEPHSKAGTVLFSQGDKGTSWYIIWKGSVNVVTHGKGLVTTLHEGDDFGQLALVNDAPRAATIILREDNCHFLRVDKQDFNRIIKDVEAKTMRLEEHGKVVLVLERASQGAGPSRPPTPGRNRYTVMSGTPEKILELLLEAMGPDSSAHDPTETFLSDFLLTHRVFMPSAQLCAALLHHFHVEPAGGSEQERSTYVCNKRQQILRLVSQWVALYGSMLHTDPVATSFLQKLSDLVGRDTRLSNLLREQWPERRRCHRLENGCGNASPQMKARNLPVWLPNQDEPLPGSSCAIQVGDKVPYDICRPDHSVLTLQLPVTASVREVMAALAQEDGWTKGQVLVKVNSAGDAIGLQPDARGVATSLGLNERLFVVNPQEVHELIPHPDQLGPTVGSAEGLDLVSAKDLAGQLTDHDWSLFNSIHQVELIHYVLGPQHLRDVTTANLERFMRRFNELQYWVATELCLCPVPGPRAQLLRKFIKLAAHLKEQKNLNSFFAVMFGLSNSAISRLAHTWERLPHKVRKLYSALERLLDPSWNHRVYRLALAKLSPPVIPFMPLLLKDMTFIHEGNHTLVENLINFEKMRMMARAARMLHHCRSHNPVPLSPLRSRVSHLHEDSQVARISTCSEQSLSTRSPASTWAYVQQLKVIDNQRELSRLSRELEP
Sequence of Rap guanine nucleotide exchange factor 4 (Homo sapiens) (Q8WZA2 whole entry, looked up): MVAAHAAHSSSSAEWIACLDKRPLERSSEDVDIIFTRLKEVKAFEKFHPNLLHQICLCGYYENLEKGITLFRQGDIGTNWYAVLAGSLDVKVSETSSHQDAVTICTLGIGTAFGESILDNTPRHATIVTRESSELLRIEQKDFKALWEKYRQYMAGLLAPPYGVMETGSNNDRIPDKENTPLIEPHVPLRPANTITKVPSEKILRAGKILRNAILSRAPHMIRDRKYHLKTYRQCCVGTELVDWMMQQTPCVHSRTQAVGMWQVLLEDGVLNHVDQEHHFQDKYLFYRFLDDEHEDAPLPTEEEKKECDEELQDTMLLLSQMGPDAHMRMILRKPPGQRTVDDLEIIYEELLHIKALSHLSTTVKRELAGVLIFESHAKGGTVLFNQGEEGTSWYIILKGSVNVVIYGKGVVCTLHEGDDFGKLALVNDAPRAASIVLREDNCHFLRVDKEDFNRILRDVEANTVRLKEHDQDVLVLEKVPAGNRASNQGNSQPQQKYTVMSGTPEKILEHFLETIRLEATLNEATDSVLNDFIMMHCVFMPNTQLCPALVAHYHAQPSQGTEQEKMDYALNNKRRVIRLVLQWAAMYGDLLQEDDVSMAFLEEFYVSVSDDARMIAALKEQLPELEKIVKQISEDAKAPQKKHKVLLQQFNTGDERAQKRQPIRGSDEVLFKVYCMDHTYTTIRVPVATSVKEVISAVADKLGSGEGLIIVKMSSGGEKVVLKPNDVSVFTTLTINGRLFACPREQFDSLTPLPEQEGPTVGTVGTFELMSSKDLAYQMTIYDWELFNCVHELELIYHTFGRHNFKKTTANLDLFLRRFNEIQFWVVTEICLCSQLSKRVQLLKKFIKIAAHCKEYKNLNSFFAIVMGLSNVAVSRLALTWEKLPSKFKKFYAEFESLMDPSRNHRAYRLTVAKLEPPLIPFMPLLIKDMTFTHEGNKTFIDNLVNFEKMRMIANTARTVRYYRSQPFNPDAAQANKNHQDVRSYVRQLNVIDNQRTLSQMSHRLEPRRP
Sequence of Cytochrome P450 1A2 (Homo sapiens) (P05177 whole entry, looked up): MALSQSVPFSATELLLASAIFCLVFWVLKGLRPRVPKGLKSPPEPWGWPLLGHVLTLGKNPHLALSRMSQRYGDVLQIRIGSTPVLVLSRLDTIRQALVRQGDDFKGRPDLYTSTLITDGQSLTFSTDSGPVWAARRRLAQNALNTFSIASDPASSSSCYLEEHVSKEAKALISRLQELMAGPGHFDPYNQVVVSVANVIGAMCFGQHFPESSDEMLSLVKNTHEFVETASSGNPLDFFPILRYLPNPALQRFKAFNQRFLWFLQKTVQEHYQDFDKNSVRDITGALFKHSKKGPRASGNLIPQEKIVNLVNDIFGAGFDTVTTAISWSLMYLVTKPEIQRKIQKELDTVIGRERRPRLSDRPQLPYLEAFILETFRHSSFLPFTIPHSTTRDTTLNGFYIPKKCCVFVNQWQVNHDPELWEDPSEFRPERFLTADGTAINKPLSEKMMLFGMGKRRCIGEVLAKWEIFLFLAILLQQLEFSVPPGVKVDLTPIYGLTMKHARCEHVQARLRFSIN
Sequence of Cytochrome P450 2C9 (Homo sapiens) (P11712 whole entry, looked up): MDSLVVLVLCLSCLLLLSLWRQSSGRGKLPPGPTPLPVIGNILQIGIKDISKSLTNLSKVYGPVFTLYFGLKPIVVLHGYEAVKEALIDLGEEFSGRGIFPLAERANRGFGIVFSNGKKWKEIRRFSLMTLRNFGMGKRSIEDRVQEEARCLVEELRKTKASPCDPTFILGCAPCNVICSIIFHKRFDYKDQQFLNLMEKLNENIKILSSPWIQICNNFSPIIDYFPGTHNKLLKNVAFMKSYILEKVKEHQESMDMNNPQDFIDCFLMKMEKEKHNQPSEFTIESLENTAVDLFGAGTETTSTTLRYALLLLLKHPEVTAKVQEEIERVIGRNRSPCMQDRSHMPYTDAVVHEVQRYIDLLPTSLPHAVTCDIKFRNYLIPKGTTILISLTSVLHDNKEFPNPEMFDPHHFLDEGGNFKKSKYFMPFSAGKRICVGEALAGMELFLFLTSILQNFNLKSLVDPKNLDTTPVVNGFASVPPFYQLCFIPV
Sequence of 3',5'-cyclic-AMP phosphodiesterase 4B (Homo sapiens) (Q07343 whole entry, looked up): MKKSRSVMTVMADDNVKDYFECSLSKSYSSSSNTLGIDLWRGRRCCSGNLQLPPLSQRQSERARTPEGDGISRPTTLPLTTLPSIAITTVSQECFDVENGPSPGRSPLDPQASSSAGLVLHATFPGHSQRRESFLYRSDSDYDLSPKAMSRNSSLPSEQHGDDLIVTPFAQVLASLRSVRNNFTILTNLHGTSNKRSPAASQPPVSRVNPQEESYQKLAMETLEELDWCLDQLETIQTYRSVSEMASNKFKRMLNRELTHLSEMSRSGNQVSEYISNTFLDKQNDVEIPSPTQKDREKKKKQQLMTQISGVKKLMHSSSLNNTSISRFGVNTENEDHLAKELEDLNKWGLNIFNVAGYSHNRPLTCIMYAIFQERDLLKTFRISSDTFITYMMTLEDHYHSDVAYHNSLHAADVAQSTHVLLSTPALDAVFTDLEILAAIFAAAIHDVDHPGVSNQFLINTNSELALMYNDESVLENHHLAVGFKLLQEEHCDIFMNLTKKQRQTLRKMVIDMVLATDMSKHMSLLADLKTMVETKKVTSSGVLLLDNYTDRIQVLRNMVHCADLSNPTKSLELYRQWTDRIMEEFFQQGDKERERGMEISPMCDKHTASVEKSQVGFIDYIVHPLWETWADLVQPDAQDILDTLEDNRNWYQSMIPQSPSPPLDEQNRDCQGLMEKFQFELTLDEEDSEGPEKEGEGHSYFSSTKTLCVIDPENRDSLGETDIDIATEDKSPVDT

As for `CC(=O)OC1CC(OC(C)=O)[C@]2(C)C(CC(OC(C)=O)[C@]3(C)C2CC[C@@]2(C)C(c4ccoc4)C(=O)C4O[C@]432)C1(C)C` (stereo partly specified), in assay [1], the Potency was 3.98 µM (active). In addition, the Potency entry in [2] and in [3] was “inactive” in each case. Moreover, the activity change, negative = inhibition in [4] was -15.3% (inactive). For the same compound, the max response in assay [4] (setting [24]) was -13.1%; in assay [4] (setting [25]), -24.4%.
In the case of `CC1CC2CC(=O)C3CCCN4CCCC2[C@]34C1` (stereo partly specified), the Potency entry in [1] and in assay [3] was “inactive” in each case. In addition, in [4], the activity change, negative = inhibition is 3.72% (inactive). In addition, the max response is 9.37% in [4] (setting [24]) and 11.3% in assay [4] (setting [25]).
As to `CC(N)C(O)c1ccc(O)c(O)c1` (stereo unspecified), the Potency entry in assay [1], in assay [5] and in assay [3] was “inactive” in each case. Moreover, the activity change, negative = inhibition in assay [4] is 9.23% (inactive) and 2.97% (inactive). Besides, the max response in [4] (setting [24]) is 10.7% and 5.9%; in assay [4] (setting [25]), 23.4% and 5.16%.
Regarding `C=C(C)C1CNC(C(=O)O)C1CC(=O)O` (stereo unspecified), the Potency entry in [1], in assay [5] and in assay [3] was “inactive” in each case. In assay [4], the activity change, negative = inhibition was 6.75% (inactive). Further, the max response in assay [4] (setting [24]) came out at 5.93%; in [4] (setting [25]), 13%.
Consider `CC1=C2C3OC(=O)C(C)C3CC[C@@]2(C)C=CC1=O` (stereo partly specified), for which the Potency result in assay [2], in assay [5] and in assay [3] was “inactive” each time. Moreover, the activity change, negative = inhibition in assay [4] is 1.14% (inactive). Besides, the values for the max response in assay [4] (setting [24]) and in assay [4] (setting [25]) were 15.1% and 16.8%, respectively.
In the case of `NC(=NCCCC(N)C(=O)O)N[N+](=O)[O-]` (stereo unspecified), the Potency result in [3] was “inactive”. The activity change, negative = inhibition in [4] was 0.218% (inactive). For the same compound, the results for the max response in [4] (setting [24]) and in assay [4] (setting [25]) were -5.56% and -2.81%, respectively.
Regarding `CC1(C)C(O)CC(O)[C@]2(C)C1CC(O)[C@]1(C)C2CC[C@@]2(C)C(c3ccoc3)OC(=O)C3O[C@]312` (stereo partly specified), the Potency result in [2], in [5] and in [3] was “inactive” throughout. Besides, the activity change, negative = inhibition in [4] is 0.703% (inactive). Further, the max response in [4] (setting [24]) came to 12.6%; in [4] (setting [25]), 16.1%.
Take `CC1=NCCc2c1[nH]c1cc(O)ccc21`: the Potency is 12.6 µM (active) and 25.1 µM (active) in [6]; > 20.6 µM (inactive) and > 46 µM (inactive) in assay [9]; > 20.6 µM (inactive) and > 46 µM (inactive) in [10]; 3.26 µM (active) in assay [16]; 12 µM (active) in assay [17]; 63 µM (active) and 28.1 µM (active) and 48.4 µM (active) in [20]. The Potency in assay [23] was 12.6 µM (active). The activity change, negative = inhibition was -14.7% (inactive) in [7] and 251% [at 30.8 µM] (inactive) in assay [22]. Besides, the outcome in assay [8], in [11] and in [18] was inactive. Moreover, the Potency result in [12], in assay [13], in assay [1], in [2], in assay [14] and in assay [5] was “inactive” each time. In addition, the Potency entry in assay [3], in [15], in assay [19] and in assay [21] was “inactive” in each case.

The record behind these values is PubChem BioAssay (NCATS).
